The record followed here is PubChem BioAssay (NCI).

Molecules are shown by their SMILES. The panel holds about 83,000 compounds, 20% with a hit somewhere; the sample as a whole holds those more often.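 The endpoint reported here, percent growth, reads 100 for growth as untreated, 0 for no net growth and -100 for all cells dead.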 Unmarked numbers belong to inactive results. Activity calls are given as the source filed them. How the source made its calls: active means growth percent below 10; inactive means the rest.

Holding throughout (assay): NCI-60 one-dose screen, 48 h (100 = growth as untreated, 0 = no growth, -100 = all killed)
Common to all, as to settings: 10 µM unless noted

Experiment [1] deals with SR leukemia.
Experiment [2] deals with RPMI-8226 leukemia.
Experiment [3] has as its system OVCAR-8 ovarian.
The test system of experiment [4] is OVCAR-5 ovarian.
In experiment [5] the test system is OVCAR-4 ovarian.
Experiment [6] has as its system SK-OV-3 ovarian.
Experiment [7] has as its system IGROV1 ovarian.
The subject of experiment [8] is OVCAR-3 ovarian.
In experiment [9] the test system is HS 578T breast.
Experiment [10] has as its system NCI/ADR-RES ovarian.

With `CC(=O)N1N=C(c2ccc(-n3ccc(C(F)(F)F)n3)c(F)c2)CC1c1ccc[nH]1` (stereo not given), the growth in [1] was 92.8%; in experiment [2] it was 80.8%; in [3], 98.9%; in experiment [4] it was 105%; in experiment [5] it was 102%; in experiment [6] it was 118%. The growth in [7] was 112%; in [8], 107%; in experiment [9], 106%; in experiment [10], 104%.
`Nc1c(C(=O)Nc2cccc3cnccc23)sc2nc3c(cc12)CN(Cc1ccccc1)CC3`: the growth in experiment [1] was 95.5%; in [2], 99.7%; in experiment [3] it was 106%; in experiment [4], 105%; in [5], 105%; in experiment [6] it was 111%. Besides, the growth was 99.9% in experiment [7], 108% in experiment [8], 104% in experiment [9] and 112% in experiment [10].
With `COc1cc2nc(-c3ccc(Cl)cc3)cc(OCCCN3CCCCC3)c2cc1OC`, the growth in experiment [1] is 9.98% (active); in [2] it was 21%; in [3] it was 49.8%; in [4], 49.3%; in experiment [5] it was 61.7%; in experiment [6], 78.9%. The growth in experiment [7] is 33.2%; in experiment [8], 72%; in experiment [9], 62.1%; in [10], 46.4%.
In the case of `COc1ccc(Cc2cnc(NC(=O)c3ccc4c(c3)OCCO4)s2)cc1`, the growth is 3.32% (active) in [1]; 15.8% in [2]; 16.9% in experiment [3]; 26.1% in experiment [4]; 41.2% in [5]; 33.4% in [6]. For the same compound, the growth in experiment [7] was 20.2%; in [8], 6.58% (active); in experiment [9], 31.7%; in [10] it was -1.17% (active).
On to `COc1cc2c(-c3cc4c(cc3CNCCc3ccc5c(c3)OCO5)OCO4)cccc2c(OC)c1O`, for which the growth in experiment [1] was 27.8%; in experiment [2], 63.8%; in experiment [3] it was 79.9%; in experiment [4] it was 90.9%; in experiment [5], 88.4%; in experiment [6] it was 99.6%. Further, the growth in experiment [7] was 61.6%; in experiment [8], 86.1%; in experiment [9], 86.8%; in experiment [10], 74.5%.
In the case of `COc1cc2c(=O)n(CCCN(C)C)c3c4cc5c(cc4ccc3c2cc1OC)OCO5`, the growth is 9.59% (active) in experiment [1]; 6.97% (active) in [2]; 48.3% in experiment [3]; 112% in [4]; 69.9% in experiment [5]; 102% in experiment [6]. Further, the growth in experiment [7] is 31.9%; in experiment [8], 65.5%; in [9], 67.1%; in experiment [10], 53.5%.
Regarding `CN(C)CCn1c2ccc(Br)cc2c2nc3ccccc3nc21`, the growth is 11.2% in experiment [1]; 9.2% (active) in [2]; 32.9% in [3]; 46.4% in experiment [4]; 44% in experiment [5]; 50.8% in experiment [6]. Besides, the growth was 18% in experiment [7], 39.9% in experiment [8], 77.8% in experiment [9] and 31.8% in experiment [10].
Consider `COc1cc2nc(-c3ccc(Cl)cc3)cc(OCCCN3CCC(O)CC3)c2cc1OC`, for which the growth in experiment [1] is 15.9%; in [2], 23.2%; in [3] it was 42.9%; in experiment [4] it was 45.8%; in experiment [5], 68.7%; in experiment [6], 74.3%. Also, the growth in [7] was 33.2%; in [8], 71.7%; in [9], 66.9%; in experiment [10], 44.6%.
Take `CC[C@]12C=CCN3CC[C@@]4(c5cc(NC(=O)CCC(=O)O[C@H]6CC[C@H]7[C@@H]8CCC9=CC(=O)CC[C@@H]9[C@H]8CC[C@]67C)c(OC)cc5N(C)[C@H]4[C@@](O)(C(=O)OC)[C@@H]1OC(C)=O)[C@@H]32`: the growth in experiment [1] is 40%; in experiment [2] it was 54.6%; in [3], 75.6%; in experiment [4] it was 96.1%; in [5] it was 67%; in experiment [6], 104%. Moreover, the growth in experiment [7] was 61.6%; in [8] it was 80.8%; in [9] it was 73.9%; in experiment [10], 80.1%.
On to `Cc1ccc(-c2[nH][nH]c(=O)c2-c2nc3ccccc3s2)cc1`, for which the growth in [1] is 97.9%; in experiment [2] it was 96.9%; in [3] it was 105%; in [4], 94.4%; in experiment [5], 105%; in experiment [6] it was 104%. The growth is 106% in experiment [7], 111% in experiment [8], 97.3% in [9] and 98% in experiment [10].
On to `C=C1C(=O)O[C@H]2[C@H]1CC/C(C(=O)NCCCCCNC(=O)/C1=C/CC[C@@]3(C)O[C@H]3[C@H]3OC(=O)C(=C)[C@@H]3CC1)=C\CC[C@@]1(C)O[C@@H]21`, for which the growth in [1] is 83.6%; in experiment [2] it was 95.5%; in experiment [3] it was 103%; in [4], 93.9%; in experiment [5], 116%; in experiment [6], 120%. For the same compound, the growth in experiment [7] was 101%; in experiment [8], 103%; in [9] it was 104%; in experiment [10], 103%.
In the case of `CN(C)CCC(=O)c1ccc([N+](=O)[O-])cc1`, the growth in experiment [1] is 97.8%; in [2], 89%; in [3], 110%; in [4], 102%; in experiment [5], 100%; in experiment [6], 99.5%. For the same compound, the growth in experiment [7] is 109%; in experiment [8], 110%; in [9] it was 107%; in experiment [10], 107%.
As to `Nc1n[nH]c2cccc(C#Cc3cccc(C(=O)Nc4cc(CN5CCOCC5)cc(C(F)(F)F)c4)c3)c12`, the growth in experiment [1] was 35.6%; in experiment [2], 12.9%; in [3], 28.9%; in [4], 34.3%; in [5], 33.1%; in experiment [6] it was 82.9%. The growth in experiment [7] was 7.98% (active); in experiment [8], 46.7%; in experiment [9], 10.2%; in experiment [10], 42.1%.
